The whole screen tested about 47,000 compounds, of which about 3,100 (6.6%) were called active. The sample holds actives, similar compounds and a random draw of the others, so the mix is not that of the screen. Unmarked numbers belong to inactive results. Rule as the data show it: active = inhibition above about 30%; inactive = the rest.

Chain of Ubiquitin carboxyl-terminal hydrolase 17-like protein 5 (Homo sapiens) (A8MUK1 whole entry, looked up): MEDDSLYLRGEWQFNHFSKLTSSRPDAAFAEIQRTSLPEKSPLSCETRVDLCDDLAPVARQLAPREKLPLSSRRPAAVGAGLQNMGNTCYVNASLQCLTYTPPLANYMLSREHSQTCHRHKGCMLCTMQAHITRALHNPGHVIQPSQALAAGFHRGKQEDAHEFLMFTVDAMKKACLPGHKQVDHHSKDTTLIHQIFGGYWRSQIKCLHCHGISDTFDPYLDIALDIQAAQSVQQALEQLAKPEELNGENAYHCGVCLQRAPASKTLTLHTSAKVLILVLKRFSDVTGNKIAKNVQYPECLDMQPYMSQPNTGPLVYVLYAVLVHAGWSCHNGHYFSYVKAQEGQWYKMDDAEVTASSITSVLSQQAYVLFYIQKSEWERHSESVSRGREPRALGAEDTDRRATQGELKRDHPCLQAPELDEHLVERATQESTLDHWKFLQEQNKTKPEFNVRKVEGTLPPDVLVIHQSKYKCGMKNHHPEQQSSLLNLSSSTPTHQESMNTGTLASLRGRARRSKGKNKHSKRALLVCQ

The assay concerns the target Ubiquitin carboxyl-terminal hydrolase 17-like protein 5 (Homo sapiens) (UniProt A8MUK1). In words: blocks human USP17 ubiquitin-rhodamine cleavage (AID 1645855). Conditions: purified USP17, Ub-rhodamine cleavage fluorescence, 3 h; at 50 µM; stronger effect = higher value.
The inhibition is the relative decrease from the control value, in per cent. On to `CC(=O)Nc1ccc(-n2cnc(C(=O)N3CCN(c4cccc(C)c4)CC3)c2)nc1`, for which the inhibition is -7.95%.

With `CCCCCCSc1ncnc2c1sc1nc(-c3ccccc3)c3c(c12)CC(C)(C)OC3`, the inhibition was 3.28%.

For the molecule `COc1ccc(CN2CCN(C(=O)c3ccc4c(c3)OCO4)CC2)cn1`, the inhibition was -5.73%. In the case of `CC(=O)O[C@H]1C[C@@]23COC(=O)/C=C(\C)CCOC(=O)/C=C/C=C\C(=O)O[C@@H]4C[C@@H](O[C@@H]2C=C1C)[C@@]1(CO1)[C@]43C`, the inhibition is -0.539%. Consider `C/C=C(\Cl)C1=CC(=O)[C@]23C[C@H]2[C@@]2(C)CO[C@@]1(O)[C@@]3(O)O2`, for which the inhibition is 68.6% (active).

For the molecule `CNS(=O)(=O)c1ccc(CNC(=O)c2cc(-c3ccc(C)cc3)no2)cc1`, the inhibition is 65% (active). As to `CCCOc1ccc(C2CN3C(=O)N(c4cccc(C(C)=O)c4)C(=O)[C@]3(C)c3[nH]c4ccccc4c32)cc1OCC` (some centres undefined), the inhibition is 2.94%. Turning to `CC(=O)N1CCN(c2cc(N3CCCCC3)nc(C)n2)CC1`, the inhibition was -36.6%. Turning to `COCCn1c(=O)[nH]c2cc(C(=O)NCc3ccc(Cl)cc3)ccc2c1=O`, the inhibition was 0.361%. On to `CC(=O)c1ccc(NC(=O)C(C)Sc2nnc(COc3ccc(C)cc3)n2Cc2ccccc2)cc1` (centres undefined), for which the inhibition was 7.66%. As for `Cc1cc(=O)oc2c(C)c(OC(C)C(=O)NCc3ccncc3)ccc12` (centres undefined), the inhibition was -11.3%. Take `COc1cccc(N2CCN(C(=O)C3CCN(c4ncnc5onc(C)c45)CC3)CC2)c1`: the inhibition is -20.4%. Then `O=C(Nc1ccc(-c2nc3cnccc3o2)c(O)c1)c1ccc(-c2ccccc2)cc1`, with 2.32%. Consider `COc1ccc(C(=O)CC(c2ccc(Cl)cc2)S(=O)(=O)c2ccccc2)cc1` (centres undefined), for which the inhibition was 4.59%. Take `CCc1ccc(C(=O)Cn2c(N3CCOCC3)nc3ccccc32)cc1`: the inhibition is -2.13%. With `CCOc1ccccc1CNC(=O)CCn1c(-c2ccc(F)cc2)cc(C(C)=O)c1C` the figure was -2.37%. For the molecule `O=C(CCc1nc2sc3c(c2c(=O)[nH]1)CCCC3)Nc1ccc(F)cc1`, the inhibition is 2.56%. As for `Cc1nn(-c2ccccc2)c(C)c1S(=O)(=O)N1CCN(c2ccccn2)CC1`, the inhibition was -17.2%.

Turning to `Cc1ccc(Cc2nnc(C(=O)NC(C)c3ccccc3)o2)cc1` (centres undefined), the inhibition is 4.41%. With `Cc1nccc(C2CN(C(=O)CCc3c[nH]c4ccccc34)CCO2)n1` (centres undefined), the inhibition was -0.542%.

Regarding `Cc1csc(C2(NC(=O)Cc3cc(C)on3)CCCC2)n1`, the inhibition was 31.4% (active). Consider `O=C(CN1C(=O)C2CCCC2=Nc2ccccc21)Nc1ccc(F)cc1F` (centres undefined), for which the inhibition was 59.2% (active). With `COc1ccc(C(=O)N2CC(=O)N(Cc3ccccc3)CC(O)C2)cc1` (centres undefined), the inhibition was -3.64%.

On to `Cc1cccc(-c2nnc(-c3cccc(S(=O)(=O)N4CCCC4)c3)o2)c1`, for which the inhibition is 6.44%.

Source of the values: PubChem BioAssay AID1645855 (Buhrlage Lab, Dana-Farber Cancer Institute and Novartis …, 2021).
